Assay [1] in a line: qHTS assay to identify small molecule antagonists of the estrogen related receptor (ERR) signaling pathway - cell viability counter screen (AID 1224818). Note: potency is the fitted concentration of half-maximal effect.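 Note: viability measured after 17.5 h of compound exposure.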 The method, boiled down:
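Cytotoxicity counter screen: fluorescence from CellTiter-Fluor, added after 17.5 h compound exposure at 37 C and read 30 min later. ERR cell line seeded at 2,000 cells/well, preincubated 6 h before dosing.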
For orientation: qHTS replaces the single test concentration by a dilution series.

Assay [2] is described as follows: qHTS assay to identify small molecule antagonists of the estrogen related receptor (ERR) signaling pathway (AID 1224819; note: nearly all actives have a fitted effect of over 50% in size; note: potency is the fitted concentration of half-maximal effect). The method in brief:
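LOPAC library screened for antagonism as reduced One-Glo luminescence in ERR reporter cells (2,000/well). Compounds were added after 6 h pre-incubation and left 18 h at 37C; reading followed a 30 min room-temperature reagent step.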

A short description of assay [3]: qHTS assay to identify small molecule agonists of the estrogen related receptor (ERR) signaling pathway (AID 1224820). The method in brief: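 After 6 h plating (2,000 cells/well) and 18 h compound treatment at 37 C, ERR cells were lysed with One-Glo and luminescence read after 30 min at room temperature.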
Assay [4] relates to estrogen-related receptor alpha (ERRalpha) with PGC-1alpha coactivator, human. The assay is described as follows: qHTS assay to identify small molecule antagonists of the estrogen related receptor signaling pathway with the pleiotropic PPARgamma coactivator (PGC) (AID 1224821; calls by dose curve; note: nearly all actives have a fitted effect of over 50% in size; note: potency is the fitted concentration of half-maximal effect). The method, boiled down: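 Luminescence from One-Glo luciferase reagent (30 min, room temperature) measured after 18 h compound treatment at 37 °C. Cells carry the PGC/ERR reporter and were seeded 6 h prior to dosing.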

Assay [5] can be described thus: qHTS assay to identify small molecule antagonists of the estrogen related receptor signaling pathway with the pleiotropic PPARgamma coactivator (PGC) cell viability counter screen (AID 1224822; note: potency is the fitted concentration of half-maximal effect). The method in brief: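 Viability counter-screen read by fluorescence intensity after 30 min with CellTiter-Fluor at 37 C; PGC/ERR reporter cells were exposed to compounds for 17.5 h at 37 C following a 6 h preincubation.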

Assay [6] can be described thus: qHTS assay to identify small molecule agonists of the estrogen related receptor signaling pathway with the pleiotropic PPARgamma coactivator (PGC) (AID 1224823). The method, boiled down:
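Luminescence from One-Glo reagent (30 min, room temperature) was read after 18 h compound treatment at 37 C of PGC/ERR cells plated 6 h beforehand; compounds delivered in DMSO by pin tool.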

Inconclusive results are not listed. Activity calls are given as the source filed them. Unless noted, calls come from the whole dose curve; as a rule, active = well fitted curve in the direction sought with a large enough effect in the repeat runs; inconclusive = weak or mixed curves; inactive = no such curve, though single readings can be large; an effect the other way counts as inactive or inconclusive.

`CN1CCc2cccc(Cl)c2CC1`: the Potency result in assay [1], in assay [2], in assay [3], in assay [4], in assay [5] and in assay [6] was “inactive” in each case.
`CCCN(CCC)[C@H]1CCc2c(F)ccc(O)c2C1`: the Potency entry in assay [1], in assay [2], in assay [3], in assay [4], in assay [5] and in assay [6] was “inactive” throughout.
With `C[N+]1(C)CCC(OC(=O)C(c2ccccc2)c2ccccc2)CC1`, the Potency entry in assay [1], in assay [2], in assay [3], in assay [4], in assay [5] and in assay [6] was “inactive” throughout.
In the case of `COc1ccc(OC)c(C(O)C(C)N)c1` (configuration not stated), the Potency entry in assay [1], in assay [2], in assay [3], in assay [4], in assay [5] and in assay [6] was “inactive” throughout.
For `CN(N=O)c1ccc(O)c(O)c1`, the Potency entry in assay [1], in assay [2], in assay [3], in assay [4], in assay [5] and in assay [6] was “inactive” throughout.
As for `CC(C)(C)OC(=O)NC1[C@H]2CNC[C@@H]12` (some centres not stated), the Potency entry in assay [1], in assay [2], in assay [3] and in assay [6] was “inactive” each time. The Potency in assay [4] is 15.5 µM (active); in assay [5], 20.3 µM (active).
For `CCN1C[C@@]2(COC)C3[C@@H](OC)C4[C@H]1C3([C@@H]1C[C@@]3(O)[C@H](OC(=O)c5ccccc5)[C@@H]1[C@]4(OC(C)=O)[C@@H](O)[C@@H]3OC)[C@H](OC)C[C@H]2O`, the Potency entry in assay [1], in assay [2], in assay [3], in assay [4], in assay [5] and in assay [6] was “inactive” throughout.
With `C[N+](C)(C)CC#CCN1CCCC1=O`, the Potency result in assay [1], in assay [2], in assay [3], in assay [4], in assay [5] and in assay [6] was “inactive” each time.
On to `O=[N+]([O-])c1ccc2nc(N3CCNCC3)ccc2c1`, for which the Potency result in assay [1], in assay [2], in assay [3], in assay [4], in assay [5] and in assay [6] was “inactive” throughout.
Turning to `CC(C)CC(NP(=O)(O)O[C@@H]1O[C@@H](C)[C@H](O)[C@@H](O)[C@H]1O)C(=O)NC(Cc1c[nH]c2ccccc12)C(=O)O` (some centres not stated), the Potency entry in assay [1], in assay [2], in assay [3], in assay [4], in assay [5] and in assay [6] was “inactive” in each case.
For the compound `NC(N)=NOCC[C@H](N)C(=O)O`, the Potency result in assay [1], in assay [2], in assay [3], in assay [4], in assay [5] and in assay [6] was “inactive” each time.
In the case of `C[N+]1(C)CCc2cc3c(cc2[C@H]1[C@@H]1OC(=O)c2c1ccc1c2OCO1)OCO3`, the Potency entry in assay [1], in assay [2], in assay [3], in assay [4], in assay [5] and in assay [6] was “inactive” each time.
With `CC(C)[C@H]1CN[C@H](C(=O)O)[C@H]1CC(=O)O`, the Potency result in assay [1], in assay [2], in assay [3], in assay [4], in assay [5] and in assay [6] was “inactive” in each case.
With `NCCc1ccc(S(=O)(=O)F)cc1`, the Potency entry in assay [1], in assay [2], in assay [3], in assay [4], in assay [5] and in assay [6] was “inactive” throughout.
With `COc1ccc2c(c[n+](C)c3c4cc5c(cc4ccc23)OCO5)c1OC`, the Potency is 18.1 µM (active) in assay [1], 9.08 µM (active) in assay [2], 10.6 µM (active) in assay [4] and 5.11 µM (active) in assay [5]. Moreover, the Potency entry in assay [3] and in assay [6] was “inactive” each time.
Take `COc1cc(C(O)CN)ccc1O` (configuration not stated): the Potency result in assay [1], in assay [2], in assay [3], in assay [4], in assay [5] and in assay [6] was “inactive” throughout.
As for `C[N+](C)(C)CCOC(=O)CBr`, the Potency result in assay [1], in assay [2], in assay [3], in assay [4], in assay [5] and in assay [6] was “inactive” throughout.

For the origin of these results see PubChem BioAssay (Tox21).
